# Key:
# [1] = target: Protein kinase C gamma type (Homo sapiens) (UniProt P05129); settings: at 1 µM;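 also: each value is an averaged percent inhibition of the enzyme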
# [2] = target: T1, Protein kinase C iota type (Homo sapiens) (UniProt P41743); settings: at 0.1 µM
# T1 sequence (whole entry): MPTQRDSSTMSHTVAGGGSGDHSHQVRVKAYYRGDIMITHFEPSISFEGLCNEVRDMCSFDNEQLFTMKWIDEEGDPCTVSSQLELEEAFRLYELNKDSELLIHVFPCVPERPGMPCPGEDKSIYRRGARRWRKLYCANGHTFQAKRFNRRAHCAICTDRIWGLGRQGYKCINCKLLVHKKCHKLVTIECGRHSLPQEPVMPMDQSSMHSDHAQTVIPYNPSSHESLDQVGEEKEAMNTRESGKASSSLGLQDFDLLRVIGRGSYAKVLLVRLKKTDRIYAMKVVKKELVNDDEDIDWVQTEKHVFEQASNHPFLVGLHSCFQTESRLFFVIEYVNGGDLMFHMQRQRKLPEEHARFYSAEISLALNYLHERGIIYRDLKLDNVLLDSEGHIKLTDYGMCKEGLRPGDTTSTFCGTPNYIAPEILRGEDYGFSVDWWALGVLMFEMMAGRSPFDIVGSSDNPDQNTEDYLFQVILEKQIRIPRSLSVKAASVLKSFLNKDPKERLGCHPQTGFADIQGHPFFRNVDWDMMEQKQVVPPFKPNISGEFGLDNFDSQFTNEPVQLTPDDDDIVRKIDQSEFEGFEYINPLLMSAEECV
# [3] = target: T1, Protein kinase C iota type (Homo sapiens); settings: at 1 µM
# [4] = target: Protein kinase C theta type (Homo sapiens) (UniProt Q04759); settings: at 0.1 µM
# Chain of Protein kinase C theta type (Homo sapiens) (Q04759 whole entry, looked up): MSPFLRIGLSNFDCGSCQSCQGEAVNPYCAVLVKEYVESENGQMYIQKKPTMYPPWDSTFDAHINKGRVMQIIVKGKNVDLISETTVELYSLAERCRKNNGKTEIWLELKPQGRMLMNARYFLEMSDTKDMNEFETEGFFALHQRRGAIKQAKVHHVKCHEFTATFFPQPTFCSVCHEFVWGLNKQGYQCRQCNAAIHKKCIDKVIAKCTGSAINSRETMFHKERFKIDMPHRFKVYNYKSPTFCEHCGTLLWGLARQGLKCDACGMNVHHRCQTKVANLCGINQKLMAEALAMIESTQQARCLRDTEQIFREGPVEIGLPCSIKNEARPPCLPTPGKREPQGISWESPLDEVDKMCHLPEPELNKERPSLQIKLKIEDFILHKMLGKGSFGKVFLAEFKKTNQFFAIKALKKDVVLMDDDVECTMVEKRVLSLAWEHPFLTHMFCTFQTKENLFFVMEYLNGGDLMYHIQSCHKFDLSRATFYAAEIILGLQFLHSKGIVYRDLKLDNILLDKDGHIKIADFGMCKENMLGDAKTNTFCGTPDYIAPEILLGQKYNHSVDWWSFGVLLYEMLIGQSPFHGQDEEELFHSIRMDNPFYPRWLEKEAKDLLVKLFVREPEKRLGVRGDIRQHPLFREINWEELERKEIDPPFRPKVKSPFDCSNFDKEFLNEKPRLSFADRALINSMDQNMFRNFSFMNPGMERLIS
# [5] = target: Protein kinase C theta type (Homo sapiens) (UniProt Q04759); settings: at 1 µM
# [6] = target: Protein kinase C beta type (Homo sapiens) (UniProt P05771); settings: at 0.1 µM
# Chain of Protein kinase C beta type (Homo sapiens) (P05771 2-671 limits assumed): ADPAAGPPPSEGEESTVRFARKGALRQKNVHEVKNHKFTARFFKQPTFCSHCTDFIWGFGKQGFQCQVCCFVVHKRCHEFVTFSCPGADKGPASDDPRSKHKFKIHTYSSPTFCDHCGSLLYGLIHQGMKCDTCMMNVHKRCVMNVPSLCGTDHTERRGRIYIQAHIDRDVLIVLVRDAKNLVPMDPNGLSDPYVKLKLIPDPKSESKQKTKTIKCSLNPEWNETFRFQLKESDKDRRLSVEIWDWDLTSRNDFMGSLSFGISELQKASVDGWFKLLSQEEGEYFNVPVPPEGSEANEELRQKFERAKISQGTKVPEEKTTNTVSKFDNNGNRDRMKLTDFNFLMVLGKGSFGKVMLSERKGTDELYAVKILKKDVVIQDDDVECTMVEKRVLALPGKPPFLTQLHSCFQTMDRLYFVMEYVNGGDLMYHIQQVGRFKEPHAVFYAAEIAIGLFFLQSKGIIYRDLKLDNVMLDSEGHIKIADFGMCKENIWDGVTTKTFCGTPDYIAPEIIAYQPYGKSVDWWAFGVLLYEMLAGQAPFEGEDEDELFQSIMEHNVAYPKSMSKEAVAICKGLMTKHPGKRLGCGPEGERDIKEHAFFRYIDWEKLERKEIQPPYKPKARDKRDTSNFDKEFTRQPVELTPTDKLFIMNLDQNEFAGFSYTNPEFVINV
# [7] = target: Protein kinase C beta type (Homo sapiens) (UniProt P05771); settings: at 1 µM
# [8] = target: T2, Serine/threonine-protein kinase D1 (Homo sapiens) (UniProt Q15139); settings: at 0.1 µM
# T2 sequence (whole entry): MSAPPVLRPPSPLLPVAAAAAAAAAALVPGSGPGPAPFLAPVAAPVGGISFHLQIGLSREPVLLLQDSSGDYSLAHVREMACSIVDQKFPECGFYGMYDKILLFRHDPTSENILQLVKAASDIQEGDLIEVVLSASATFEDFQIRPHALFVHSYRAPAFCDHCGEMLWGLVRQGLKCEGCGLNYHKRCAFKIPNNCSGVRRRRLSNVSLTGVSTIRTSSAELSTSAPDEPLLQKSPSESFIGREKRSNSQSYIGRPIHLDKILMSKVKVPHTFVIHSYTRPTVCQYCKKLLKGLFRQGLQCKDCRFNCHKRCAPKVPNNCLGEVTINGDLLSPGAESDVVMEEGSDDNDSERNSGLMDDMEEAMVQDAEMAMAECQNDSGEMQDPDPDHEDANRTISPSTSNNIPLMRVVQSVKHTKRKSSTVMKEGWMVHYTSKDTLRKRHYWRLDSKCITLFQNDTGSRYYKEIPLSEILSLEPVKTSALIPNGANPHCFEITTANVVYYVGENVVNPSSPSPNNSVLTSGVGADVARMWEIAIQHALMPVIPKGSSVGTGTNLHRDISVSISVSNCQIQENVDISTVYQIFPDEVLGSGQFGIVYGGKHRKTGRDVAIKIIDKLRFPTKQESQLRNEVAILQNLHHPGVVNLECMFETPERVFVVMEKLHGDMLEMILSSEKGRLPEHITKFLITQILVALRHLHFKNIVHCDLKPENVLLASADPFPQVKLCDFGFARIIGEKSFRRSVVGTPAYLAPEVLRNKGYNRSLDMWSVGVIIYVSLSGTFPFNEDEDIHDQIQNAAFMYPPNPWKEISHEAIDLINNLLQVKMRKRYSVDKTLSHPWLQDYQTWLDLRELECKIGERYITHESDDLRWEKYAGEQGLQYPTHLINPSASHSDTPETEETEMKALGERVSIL
# [9] = target: T2, Serine/threonine-protein kinase D1 (Homo sapiens); settings: at 1 µM
# [10] = target: T3, Serine/threonine-protein kinase D2 (Homo sapiens) (UniProt Q9BZL6); settings: at 0.1 µM;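 also: reported percent inhibition values are means, part of the GSK PKIS kinase panel screen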
# T3 sequence (whole entry): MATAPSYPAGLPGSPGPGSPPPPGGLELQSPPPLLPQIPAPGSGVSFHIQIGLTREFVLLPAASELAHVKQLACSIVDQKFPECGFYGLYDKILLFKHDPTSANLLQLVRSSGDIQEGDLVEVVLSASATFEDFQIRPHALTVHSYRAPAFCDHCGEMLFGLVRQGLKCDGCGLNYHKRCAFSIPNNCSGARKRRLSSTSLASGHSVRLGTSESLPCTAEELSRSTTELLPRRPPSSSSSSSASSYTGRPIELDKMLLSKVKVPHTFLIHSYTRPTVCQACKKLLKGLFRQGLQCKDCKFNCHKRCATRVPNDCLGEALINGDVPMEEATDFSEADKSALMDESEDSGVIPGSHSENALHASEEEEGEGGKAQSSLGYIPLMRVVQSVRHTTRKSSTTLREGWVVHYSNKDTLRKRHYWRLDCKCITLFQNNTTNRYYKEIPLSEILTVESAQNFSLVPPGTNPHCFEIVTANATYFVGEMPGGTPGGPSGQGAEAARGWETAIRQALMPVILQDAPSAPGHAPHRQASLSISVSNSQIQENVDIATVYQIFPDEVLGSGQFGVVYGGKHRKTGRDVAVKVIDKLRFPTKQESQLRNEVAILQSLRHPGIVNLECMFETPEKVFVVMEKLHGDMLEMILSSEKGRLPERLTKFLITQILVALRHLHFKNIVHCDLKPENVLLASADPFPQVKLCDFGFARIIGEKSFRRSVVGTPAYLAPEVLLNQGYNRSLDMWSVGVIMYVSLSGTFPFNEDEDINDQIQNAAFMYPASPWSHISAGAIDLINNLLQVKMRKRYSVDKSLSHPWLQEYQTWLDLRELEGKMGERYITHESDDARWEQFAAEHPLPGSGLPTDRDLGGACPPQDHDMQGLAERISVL
SMILES,inhibition [1] [%],inhibition [2] [%],inhibition [3] [%],inhibition [4] [%],inhibition [5] [%],inhibition [6] [%],inhibition [7] [%],inhibition [8] [%],inhibition [9] [%],inhibition [10] [%]
O=C(O[C@H]1CN[C@H](C#Cc2cc3ncnc(Nc4ccc(Cc5ccccc5)cc4)c3s2)C1)N1CCOCC1,3.28,2.08,2.38,1.84,2.2,2.68,4.05,2.54,3.43,3.17
COC(=O)Nc1nc2ccc(Oc3ccc(NC(=O)Nc4cccc(Cl)c4)cc3)cc2[nH]1,-1.47,0.42,0.23,0.36,0.17,0.5,0.57,2.7,3.03,1.6
COc1cccc(-c2c[nH]c3c(N/N=C/c4ccncc4)ncnc23)c1,7.65,4.1,20.3,0.91,0.99,1.66,5.79,1.3,6.07,1.26
Nc1nc(-c2cccc(Cl)c2)c(-c2ccc3ncccc3n2)s1,6.65,2.71,1.25,4.95,5.67,2.82,2.11,5.85,35,7.33
Fc1ccc(-c2nn3ccccc3c2-c2ccncc2)cc1,2.4,0.48,3.99,0.74,2.07,1.95,10.9,1.78,6.49,1.93
COc1cc2ncn(-c3cc(OCc4ccccc4C(F)(F)F)c(C(=O)N(C)C)s3)c2cc1OC,0.13,-0.68,-2.2,0.14,-0.71,0.03,0.09,0.6,1.47,1.09
CCc1nn2ncccc2c1-c1ccnc(NC2CC2)n1,4.3,0.47,0.64,0.97,1.63,1.1,3.32,2.35,4.56,2.36
CCn1c(-c2nonc2N)nc2ccccc21,4.67,1.65,6.6,1.58,6.38,0.96,7.2,2.23,5.47,2.41
NS(=O)(=O)c1ccc(N/N=C2\C(=O)Nc3ccc4ncccc4c32)cc1,11.8,-0.86,1.52,2.1,11.8,1.28,3.78,12.6,62.2,9.02
CC(=O)NCc1cccc(C#Cc2cncnc2Nc2ccc(OCc3cccc(F)c3)c(Cl)c2)c1,1.3,0.84,0.45,0.15,-0.29,0.7,0.37,3.28,2.11,0.45
CS(=O)(=O)CCNCc1ccc(-c2ccc3ncnc(Nc4ccc(OCc5ccccc5)c(C(F)(F)F)c4)c3c2)o1,0.29,1.93,2.76,1.99,1.95,1.11,1.5,3.89,5.55,3.28
CN(C)CCOc1ccc(-c2nc(-c3ccncc3)c(-c3ccc4c(c3)CC/C4=N\O)[nH]2)cc1,3.66,3.25,3.37,2.07,2.93,0.36,3.35,3.26,6.18,2.55
FC(F)(F)c1cccc(-c2nn3ncccc3c2-c2ccnc(Nc3ccc4c(c3)OCCO4)n2)c1,2.4,-1.47,2.18,0.59,-0.24,0.37,0.77,3.4,33.6,5.98
Nc1ncc(-c2cccc(S(N)(=O)=O)c2)c2scc(-c3ccc(F)c(Cl)c3)c12,2.77,1.76,2.27,1.73,2.11,0.92,1.52,6.59,35,8.43
COc1cc(/C=N/Nc2ncnc3[nH]ncc23)ccc1O,8.27,2.83,2.53,2.3,4.29,0.58,4.16,2.99,4.19,2.81
CC(=O)Nc1cccc(C#Cc2cncnc2Nc2ccc(OCc3cccc(F)c3)c(Cl)c2)c1,3.97,0.27,2.04,0.62,-0.6,1.6,0.79,1.8,2.69,1.88
CCCN1CCC(c2ccc(Nc3nc(Nc4cc(F)ccc4C(N)=O)c4cc[nH]c4n3)c(OC)c2)CC1,29.8,0.78,1.12,2.2,8.87,1.54,6.05,21.5,73.8,18

# — ChEMBL document CHEMBL1961873, “Compounds: GSK PKIS; Assays: Nanosyn kinase panel” (2012)
